Results filed as inconclusive are left out. Calls of active or inactive are those of the source. Unless noted, calls come from the whole dose curve; as a rule, active = well fitted curve in the direction sought with a large enough effect in the repeat runs; inconclusive = weak or mixed curves; inactive = no such curve, though single readings can be large; an effect the other way counts as inactive or inconclusive.
Assays:
[1] = qHTS assay for small molecule agonists of the p53 signaling pathway (AID 651631; calls by dose curve; note: nearly all actives have a fitted effect of over 15% in size)
Procedure, shortened: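 Fluorescence intensity from cleaved LiveBLAzer B/G substrate (2 h, room temperature) served as the signal. Beforehand, HCT-116 reporter cells bearing p53 response elements were treated 16 h at 37 °C with DMSO-dissolved compounds.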

[2] = qHTS assay for small molecule agonists of the p53 signaling pathway - cell viability (AID 651633; calls by dose curve;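 note: p53RE-bla HCT reporter cells with a stable beta-lactamase p53 reporter; series mostly up to about 83 µM; nearly all actives have a fitted effect of over 30% in size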)
Procedure, shortened: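 p53RE-bla cells were treated with compound for 16 hours at 37 C. Cytotoxicity was then measured as CellTiter-Glo luminescence after 30 min at room temperature.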

[3] = qHTS assay for small molecules that induce genotoxicity in human embryonic kidney cells expressing luciferase-tagged ATAD5 - cell viability (AID 651634; calls by dose curve; note: nearly all actives have a fitted effect of over 25% in size)
Procedure, shortened: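 Here HEK293T cells with the ATAD5 luciferase reporter are incubated with test compounds for 15.5 hr, and cytotoxicity is then gauged by measuring protease activity in live cells using fluorescence.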

[4] = qHTS assay for small molecule disruptors of the mitochondrial membrane potential - cell viability (AID 720634; calls by dose curve;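 note: human HepG2 liver cancer cells; series mostly up to about 83 µM; nearly all actives have a fitted effect of over 20% in size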)
Procedure, shortened: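 Viability of HepG2 cells is scored from ATP content by luminescence; cells are exposed to compound for 1 hr at 37 C and 5% CO2, then dosed with m-MPI dye before the CellTiter-Glo reagent.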

[5] = qHTS assay to test for compound auto fluorescence at 590 nm (red) in HepG2 cells (AID 720674)
Procedure, shortened: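 HepG2 cells, 2,000 per well in MEM with 10% FBS, attached overnight at 37 C, then got 23 nL compound or DMSO. After 1 hr at 37 C, 5% CO2, red fluorescence was read at 540/590 nm against Rose Bengal sodium as reference.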

[6] = qHTS assay to test for compound auto fluorescence at 535 nm (green) in HepG2 cells (AID 720675)
[7] = qHTS assay to test for compound auto fluorescence at 460 nm (blue) in HEK293 cells (AID 720678)
Procedure, shortened: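 Cells were seeded and left to adhere for 4-5 hr at 37C. Compounds were then pin-transferred. After an overnight incubation at 37C under 5% CO2, intrinsic fluorescence at 405/460 nm was measured and referenced to triamterene.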

[8] = qHTS assay to test for compound auto fluorescence at 590 nm (red) in HEK293 cells (AID 720679)
Procedure, shortened: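 Each well held 2,000 HEK293 cells in medium containing 10% dialyzed FBS. Following 4-5 hr attachment at 37C, 23 nL test compound or DMSO was added; plates sat overnight, and red fluorescence (540/590nm) was recorded.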

[9] = qHTS assay to test for compound auto fluorescence at 535 nm (green) in HEK293 cells (AID 720680)
[10] = qHTS assay to test for compound auto fluorescence at 460 nm (blue) in HEK293 cell free culture (AID 720681)
Procedure, shortened: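 Compounds were added to cell-free DMEM with 10% FBS and fluorescence read directly. The blue channel used 405 nm excitation and 460 nm emission, with triamterene as the reference fluorophore.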

[11] = qHTS assay to test for compound auto fluorescence at 535 nm (green) in HEK293 cell free culture (AID 720682)
Procedure, shortened: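 Intrinsic compound fluorescence is measured in culture medium containing 10% FBS, with excitation at 485 nm and detection at 535 nm, referenced to fluorescein.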

[12] = qHTS assay to test for compound auto fluorescence at 590 nm (red) in HEK293 cell free culture (AID 720683)
Procedure, shortened: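 Cell-free wells of DMEM with 10% FBS received compound, and intrinsic fluorescence was read at excitation/emission 540/590 nm. Values expressed as equivalence to Rose Bengal sodium.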

[13] = qHTS assay to test for compound auto fluorescence at 460 nm (blue) in HepG2 cell free culture (AID 720685)
Procedure, shortened: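 Cell-free plates of MEM plus 10% FBS received 23 nL compound or DMSO vehicle; blue-channel (405/460 nm) intensity scored against triamterene as reference fluorophore.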

[14] = qHTS assay to test for compound auto fluorescence at 535 nm (green) in HepG2 cell free culture (AID 720686)
[15] = qHTS assay to test for compound auto fluorescence at 460 nm (blue) in HepG2 cells (AID 720687)
Procedure, shortened: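 HepG2 cells in MEM with 10% FBS, attached overnight at 37 C, were exposed to compound or DMSO for 1 hr at 37 C, 5% CO2. Blue fluorescence was read at 405/460 nm, with triamterene as reference fluorophore.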

[16] = molecular target: Glucocorticoid receptor (Homo sapiens) (UniProt P04150); assay: qHTS assay to identify small molecule agonists of the glucocorticoid receptor (GR) signaling pathway (AID 720691; active = well fitted activation curve with a large enough effect in the signal ratio in the repeat runs, not every such curve was filed as active; the % refers to the signal ratio)
Procedure, shortened: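 Compounds in DMSO, alongside positive controls, were added to GR-bla HeLa reporter cells and incubated 18 h at 37 C; GRE-driven beta-lactamase was detected by fluorescence after 2 h with FRET substrate at room temperature.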

[17] = molecular target: Glucocorticoid receptor (Homo sapiens) (UniProt P04150); assay: qHTS assay to identify small molecule antagonists of the glucocorticoid receptor (GR) signaling pathway (AID 720692; active = well fitted inhibition curve with a large enough effect in the signal ratio in the repeat runs, not every such curve was filed as active; the % refers to the signal ratio)
Procedure, shortened: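 In a 1536-well cell format, compounds were added 4 h after seeding GR-bla HeLa cells, together with dexamethasone at 5 nM final; reporter activity was measured by FRET-substrate fluorescence following 18 h at 37 C.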

[18] = qHTS assay for small molecules that induce genotoxicity in human embryonic kidney cells expressing luciferase-tagged ATAD5 (AID 651632); note: nearly all actives have a fitted effect of over 15% in size
Procedure, shortened: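 DMSO vehicle served as the control. HEK293T reporter cells, 16 hr at 37C, then 30 min Amplite at room temperature; ATAD5 induction is measured as luciferase activity.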

[19] = qHTS assay for small molecule disruptors of the mitochondrial membrane potential (AID 720635)
Procedure, shortened: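 HepG2 cells exposed to compound 1 hr at 37C, then Mito-MPS dye 30 min. Ratio read of aggregate (540/590 nm) versus monomer (490/535 nm) fluorescence.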

[20] = qHTS assay to test for compound auto fluorescence at 590 nm (red) in HepG2 cell free culture (AID 720684)
Procedure, shortened: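 Auto fluorescence equivalency versus Rose Bengal sodium, red channel Ex/Em 540/590 nm; compounds in cell-free MEM/10% FBS; DMSO vehicle control.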
% is set by controls: 0 for no effect and ±100 for the full control effect.

Chain of Glucocorticoid receptor (Homo sapiens) (P04150 whole entry, looked up): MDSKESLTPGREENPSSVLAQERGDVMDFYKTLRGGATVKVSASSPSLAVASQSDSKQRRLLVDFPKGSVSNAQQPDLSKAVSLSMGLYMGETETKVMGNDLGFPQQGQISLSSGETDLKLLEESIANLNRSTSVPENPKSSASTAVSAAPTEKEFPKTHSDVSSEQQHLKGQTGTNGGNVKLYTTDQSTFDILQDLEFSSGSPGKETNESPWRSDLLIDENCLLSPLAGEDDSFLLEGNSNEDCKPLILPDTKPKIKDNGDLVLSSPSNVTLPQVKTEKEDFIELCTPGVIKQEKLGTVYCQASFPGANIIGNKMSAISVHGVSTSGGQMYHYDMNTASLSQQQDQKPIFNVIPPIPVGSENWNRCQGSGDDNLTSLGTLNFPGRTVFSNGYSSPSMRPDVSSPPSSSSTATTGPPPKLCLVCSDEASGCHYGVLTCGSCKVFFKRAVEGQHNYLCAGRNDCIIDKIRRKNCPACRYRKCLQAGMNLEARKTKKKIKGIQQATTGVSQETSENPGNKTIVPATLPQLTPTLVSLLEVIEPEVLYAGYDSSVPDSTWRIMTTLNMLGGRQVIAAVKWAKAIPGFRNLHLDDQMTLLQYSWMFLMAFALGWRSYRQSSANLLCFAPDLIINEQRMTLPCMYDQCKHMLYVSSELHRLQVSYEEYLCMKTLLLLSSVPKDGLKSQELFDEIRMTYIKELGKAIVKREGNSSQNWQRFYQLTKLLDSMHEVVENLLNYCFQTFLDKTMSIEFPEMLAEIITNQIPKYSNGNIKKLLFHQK

Nc1ccccn1
inactive: Potency [1] | Potency [2] | Potency [3] | outcome [4] | outcome [5] | outcome [6] | outcome [7] | outcome [8] | outcome [9] | outcome [10] | outcome [11] | outcome [12] | outcome [13] | outcome [14] | outcome [15] | Potency [16] | Potency [17]

C[C@@H]1CCC[C@H](C)N1
inactive: Potency [1] | Potency [18] | Potency [2] | Potency [3] | Potency [19] | fluorescence, relative to Rose Bengal [5] 0.289% [at 18.6 µM] | fluorescence, % of fluorescein control [6] 0.0643% [at 18.6 µM] | fluorescence, % of fluorescent control [8] 0.0043% [at 18.6 µM] | fluorescence, % of fluorescein [9] -0.0078% [at 18.6 µM] | fluorescence, % of fluorescent control [10] -0.0158% [at 18.6 µM] | fluorescence, % of fluorescent control [12] -0.545% [at 18.6 µM] | fluorescence, % of Rose Bengal [20] 0.0262% [at 18.6 µM] | fluorescence, % of fluorescent control [13] -0.0314% [at 18.6 µM] | fluorescence, % of fluorescein control [14] -0.001% [at 18.6 µM] | fluorescence, % of fluorescent control [15] 0.0179% [at 18.6 µM] | Potency [16] | Potency [17]

C[N+]1(C)[C@@H]2CC(OC(=O)[C@H](CO)c3ccccc3)C[C@H]1[C@@H]1O[C@@H]12 (stereo partly drawn)
inactive: Potency [1] | Potency [18] | Potency [2] | Potency [3] | outcome [5] | outcome [6] | outcome [8] | outcome [9] | outcome [10] | outcome [11] | outcome [12] | outcome [14] | Potency [16] | Potency [17]

CC(C)C1CCC(O)CC1 (stereo not drawn)
inactive: Potency [1] | Potency [18] | Potency [2] | Potency [3] | outcome [5] | outcome [6] | outcome [7] | outcome [8] | outcome [9] | outcome [10] | outcome [11] | outcome [12] | outcome [20] | outcome [13] | outcome [14] | outcome [15] | Potency [16]

OCCCCCO
inactive: Potency [1] | Potency [18] | Potency [2] | Potency [3] | outcome [5] | outcome [6] | outcome [7] | outcome [9] | outcome [10] | outcome [11] | outcome [12] | outcome [20] | outcome [14] | outcome [15]

CCCCS(=O)(=O)N[C@@H](Cc1ccc(OCCCCC2CCNCC2)cc1)C(=O)O
inactive: Potency [1] | Potency [18] | Potency [2] | outcome [4] | Potency [19] | outcome [5] | outcome [6] | outcome [7] | outcome [8] | outcome [9] | outcome [10] | outcome [11] | outcome [12] | outcome [20] | outcome [13] | outcome [14] | outcome [15]

CCOC(=O)COC(=O)c1ccccc1C(=O)OCC
inactive: Potency [1] | Potency [18] | Potency [2] | Potency [3] | outcome [5] | outcome [6] | outcome [7] | outcome [8] | outcome [9] | outcome [10] | outcome [11] | outcome [12] | outcome [13] | outcome [14] | outcome [15] | Potency [16] | Potency [17]

O=C1NC(=O)C2CC=CCC12 (stereo not drawn)
inactive: Potency [1]

C=CC(=O)OCCCl
inactive: Potency [1]

Nc1ccn([C@@H]2O[C@H](CO)[C@@H](O)[C@@H]2O)c(=O)n1
inactive: Potency [18] | Potency [2] | Potency [3] | outcome [5] | outcome [6] | outcome [8] | outcome [9] | outcome [10] | outcome [11] | outcome [12] | outcome [20] | outcome [14] | outcome [15] | Potency [16]

CCO[Si](OCC)(OCC)c1ccccc1
inactive: Potency [18] | Potency [2] | Potency [3] | outcome [5] | outcome [6] | outcome [8] | outcome [9] | outcome [10] | outcome [11] | outcome [12] | outcome [20] | outcome [13] | outcome [14] | Potency [16] | Potency [17]

CCN[C@H]1C[C@H](C)S(=O)(=O)c2sc(S(N)(=O)=O)cc21
inactive: Potency [18] | Potency [3] | outcome [4] | Potency [19] | outcome [5] | outcome [6] | outcome [7] | outcome [8] | outcome [9] | outcome [10] | outcome [11] | outcome [12] | outcome [20] | outcome [13] | outcome [14] | outcome [15] | Potency [16]

CC1=NN(c2cccc(S(=O)(=O)O)c2)C(=O)C1
inactive: Potency [18] | Potency [3] | outcome [4] | outcome [5] | outcome [6] | outcome [7] | outcome [8] | outcome [9] | outcome [10] | outcome [11] | outcome [12] | outcome [20] | outcome [13] | outcome [14] | outcome [15] | Potency [16] | Potency [17]

CC(CO)(CO)[N+](=O)[O-]
inactive: Potency [18] | Potency [2] | Potency [3] | outcome [4] | outcome [5] | outcome [6] | outcome [7] | outcome [9] | outcome [10] | outcome [11] | outcome [12] | outcome [20] | outcome [13] | outcome [14] | outcome [15]

NC(N)=NCCN1CCCCCCC1
inactive: Potency [18] | Potency [3] | outcome [4] | fluorescence, relative to Rose Bengal [5] 0.248% [at 18.6 µM] | fluorescence, % of fluorescein control [6] 0.0444% [at 18.6 µM] | fluorescence, % of triamterene [7] -0.176% [at 18.6 µM] | fluorescence, % of fluorescent control [8] -0.493% [at 18.6 µM] | fluorescence, % of fluorescein [9] -0.017% [at 18.6 µM] | fluorescence, % of fluorescent control [10] -0.0671% [at 18.6 µM] | activity change [11] 0.0837% [at 18.6 µM] | fluorescence, % of fluorescent control [12] -0.0086% [at 18.6 µM] | fluorescence, % of Rose Bengal [20] -0.0563% [at 18.6 µM] | fluorescence, % of fluorescent control [13] 0.0071% [at 18.6 µM] | fluorescence, % of fluorescein control [14] 0.0218% [at 18.6 µM] | fluorescence, % of fluorescent control [15] -0.0842% [at 18.6 µM] | Potency [16] | Potency [17]

C1CCC2=NCCCN2CC1
inactive: Potency [2] | Potency [3] | outcome [4] | Potency [19] | outcome [5] | outcome [6] | outcome [7] | outcome [8] | outcome [9] | outcome [10] | outcome [11] | outcome [12] | outcome [20] | outcome [13] | outcome [14] | outcome [15] | Potency [16] | Potency [17]
